# Experimental data reported in PubChem BioAssay (NCI).
# About 79,000 compounds went through this panel and 15% of them were active in at least one assay; those are over-represented in the sample as a whole. Active and inactive are the calls of the source. No stated cut-off is given here; in the data, active means growth inhibition above about 70%; inactive means the rest.
# Assay: NCI Yeast Anticancer Drug Screen. Data for the rad52 strain (AID 147);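 further: 0% = growth of vehicle-treated control cultures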
# Settings: S. cerevisiae rad52 mutant growth inhibition; at 33.0 µM; stronger effect = higher value
# Summary of the method: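 Vehicle-treated cultures served as the reference for growth inhibition of compound-exposed yeast bearing a DNA repair mutation.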
row,Structure (SMILES),growth inhibition
1,OC(Cc1cccc2ccccc12)CN1CCC(c2ccccc2)CC1 (stereo unspecified),91% (active)
2,C1=CCN([B-](c2ccccc2)[C+]2CCCCC2)C=C1,58% (inactive)
3,O=[N+]([O-])c1cc[n+]([O-])c(Cl)c1,82% (active)
4,CCCNC(=O)OCc1c(COC(=O)NCCC)c(-c2ccc(Cl)c(Cl)c2)n2c1CCC2,29% (inactive)
5,CC1(C)CC(=O)C(C(=O)Nc2cccs2)=C(O)C1,64% (inactive)
6,O=C(NO)c1coc2ccccc2c1=O,-2% (inactive)
7,COc1ccc(C(C)c2cc3c(cc2OCC(C)=O)OCO3)cc1 (stereo unspecified),-1% (inactive)
8,CCS(=O)(=O)Nc1ccc(Nc2c3ccccc3nc3ccccc23)c(OC)c1,90% (active)
9,O=S(=O)(c1ccccc1)N1CN2CN(C1)CN(S(=O)(=O)c1ccccc1)C2,-8% (inactive)
10,CC1=NN(C(=O)c2ccccc2O)C(=O)/C1=C/c1ccco1,92% (active)
11,O=C1C=C(Br)C(=O)c2ccccc21,99% (active)
12,C[N+](C)([O-])CCCNc1c2ccccc2nc2cccc([N+](=O)[O-])c12,96% (active)
13,Cc1cccc2c(NCCCN(C)C)c3c([N+](=O)[O-])ccc(C)c3nc12,97% (active)
14,OC1(c2ccccc2)C2CC=CC2C1(c1ccccc1)c1ccccc1 (stereo unspecified),34% (inactive)
15,C[n+]1c(-c2ccc(/C=N/NC(=O)c3ccc(C(=O)N/N=C/c4ccc(-c5cn6ccccc6[n+]5C)cc4)cc3)cc2)cn2ccccc21,54% (inactive)
16,CCN(CC)CCC(=O)Nc1ccc2sc3ccccc3c(=O)c2n1,95% (active)
